# This is a sample that favours compounds with a hit; in the whole collection about 21% have one here.
# IL-1B inflam inh: blocks inflammasome-driven IL-1 beta release; actives 4.7% (n = 360,000); activity change, % at 57.5 µM; AID 743279; THP-1 LPS/ATP IL-1B secretion, AlphaLISA, 16 h; hits give low values; in the data active = activity change below about -50%; inconclusive = mostly about -30% to -49%
#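 Secreted IL-1B measured by AlphaLISA bead assay after 16 h compound exposure of THP-1 cells; compounds (final up to 57.5 uM) added 1 h before LPS (250 ng/mL) and ATP (1.25 mM) stimulation; lower signal means less secretion.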
# ELG1 DNA repair: inhibitors of ELG1-dependent DNA repair in HEK293T cells; HEK293T ELG1-luciferase reporter, luminescence, 16 h; DNA damage induced by 5-fluorouridine; Potency, µM (titrated, usually from 46.1 µM), inactives show at the highest dose activity change, negative = inhibition, actives largely listed as inhibitors; actives 2.3% (n = 330,000); note: potency is the fitted concentration of half-maximal effect; nearly all actives have a fitted effect of over 55% in size
#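 Overnight (16 hr) co-exposure of 2,000 cells/well to 5-fluorouridine and compound at 37 °C preceded detection. Luciferase was quantified via ONE-Glo luminescence; loss of signal denotes inhibition.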
# RORg inh: ROR gamma (mouse) transcription inhibition; Drosophila S2 Gal4-RORgamma UAS-luciferase reporter, 20 h; Potency, µM (highest dose often 53.6 µM), without a hit: top-dose activity change, negative = inhibition, hits mostly inhibitors; actives 5.4% (n = 310,000); AID 2551; note: potency is the fitted concentration of half-maximal effect; nearly all actives have a fitted effect of over 60% in size
# Target sequence (P51450 whole entry, looked up, the tested form may be a part): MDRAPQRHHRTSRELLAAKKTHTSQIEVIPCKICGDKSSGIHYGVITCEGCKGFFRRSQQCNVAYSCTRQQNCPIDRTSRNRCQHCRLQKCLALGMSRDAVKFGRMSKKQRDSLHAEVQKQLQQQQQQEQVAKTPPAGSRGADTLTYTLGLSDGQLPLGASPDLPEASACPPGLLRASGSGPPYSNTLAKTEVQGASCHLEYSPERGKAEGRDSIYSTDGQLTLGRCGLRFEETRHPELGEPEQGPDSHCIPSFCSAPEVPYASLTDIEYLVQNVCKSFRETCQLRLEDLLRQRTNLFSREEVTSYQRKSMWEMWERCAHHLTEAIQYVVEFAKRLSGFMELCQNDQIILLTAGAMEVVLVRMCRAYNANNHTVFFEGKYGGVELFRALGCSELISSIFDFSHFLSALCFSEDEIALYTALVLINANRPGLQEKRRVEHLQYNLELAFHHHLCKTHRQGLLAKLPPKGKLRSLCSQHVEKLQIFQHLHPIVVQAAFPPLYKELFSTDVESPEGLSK
#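 Schneider cells (Drosophila), stable Gal4 DBD–ROR gamma + UAS-luc; 1 hr cmpd preincubation; Cu2+ induction 700 uM final; 20 hr ambient; luminescence.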
# Gal4-VP16 FLuc: inhibits Gal4-VP16 luciferase reporter, ROR gamma counter-screen; Drosophila S2 Gal4-VP16 UAS-luciferase, luminescence, 20 h; AID 2546; actives 3.5% (n = 310,000); Potency, µM (highest dose often 53.6 µM), for inactives: top-dose activity, negative = inhibition, actives largely listed as inhibitors;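 note: Gal4-VP16 expression switched on by copper sulfate through the metallothionein promoter; potency is the fitted concentration of half-maximal effect; nearly all actives have a fitted effect of over 50% in size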
# TDP1 cell CPT: DT40-hTDP1 cell growth loss with CPT. Potency, µM (series often up to 46.2 µM), for inactives: at the top dose activity change, negative = growth inhibition, hits mostly inhibitors. actives 12% (n = 420,000). chicken DT40 Tdp1-/-;hTDP1 cells + 20 nM CPT, ATP luminescence, 48 h. AID 686979; note: potency is the fitted concentration of half-maximal effect; nearly all actives have a fitted effect of over 55% in size
#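 Chicken DT40 Tdp1-/- cells stably complemented with human TDP1 were seeded at 400 cells/well in medium containing 20 nM camptothecin, exposed to pin-transferred compounds, and grown at 37 °C for at least 48 hr. Viability was read as ATP luminescence.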
# TDP1 cell noCPT: qHTS for Inhibitors of human tyrosyl-DNA phosphodiesterase 1 (TDP1): qHTS in cells in absence of CPT; Potency, µM (highest dose often 46.2 µM), for the others: top-dose activity change, negative = growth inhibition, most hits filed as inhibitors; DT40 Tdp1-/- hTDP1 cells, no CPT, ATP luminescence, 48 h; AID 686978, 2013; actives 15% (n = 420,000); note: potency is the fitted concentration of half-maximal effect; nearly all actives have a fitted effect of over 55% in size
#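 Growth of hTDP1-complemented DT40 Tdp1-knockout cells is measured by ATP luminescence after at least 48 hr compound exposure at 37 °C, with DMSO substituting for the 20 nM CPT used in the parallel screen.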
# The depositor's hits bear a star; i = inactive; ? = inconclusive; . = not tested or not shown; [ ] = another dose, or the depositor's remark. Unless noted, calls come from the whole dose curve; as a rule, active = well fitted curve in the direction sought with a large enough effect; inconclusive = small, poorly fitted or top-dose-only effect, or another doubt; inactive = no such curve, though single readings can be large; an effect the other way counts as inactive or inconclusive. % is set by controls: 0 for no effect and ±100 for the full control effect.
SMILES,IL-1B inflam inh,ELG1 DNA repair,RORg inh,Gal4-VP16 FLuc,TDP1 cell CPT,TDP1 cell noCPT
COc1cccc2c1N(C)C(=O)CC21C=CC(=O)C=C1,.,.,?,-14%,.,.
COc1ccc(NC(=O)CCN2CCN(CCO)CC2)c(OC)c1,.,.,.,.,-10%,-11%
CCC(=O)N(C1=C(NC(C)C)C(=O)c2ccccc2C1=O)C(C)C,60,?,10µM*,?,21µM*,9.2µM*
N#Cc1cccc(-c2nc3cnc(N4CCOCC4)nc3n(C[C@H]3CCCO3)c2=O)c1,.,.,-14%,0%,2%,5%
CC1=C(C(=O)N(C(C)C)C(C)C)CC(CC(=O)NCCc2ccccn2)C(=O)N1Cc1ccc(C(C)(C)C)cc1 (stereo not given),-23,.,.,.,16µM*,?
CN1C(=O)c2c(sc3c2CC(C)(C)SC3)N2CCN=C12,-8,-28%,11%,-3%,21µM*,21µM*
CCC(C)NC(=O)CCCc1nnc2n(CC(C)C)c(=O)c3sccc3n12 (stereo not given),.,.,.,.,2%,-10%
Cc1ccc(NC(=O)c2nc(S(=O)(=O)Cc3ccccc3F)ncc2Cl)cc1,.,.,.,.,1.3µM*,0.89µM*
Cc1cccc(Cn2c(SCc3ccc(C(=O)NC4CCCCC4)cc3)nc3cccnc32)c1,.,.,.,.,6%,-3%
O=C(Nc1ccc(Cl)cc1)N1CCOC12CCCCC2,-6,5%,32%,0%,-5%,3%
C=C(COC)C1=CCC(C(=O)OC)(C(=O)OC)[C@@H](C[N+](=O)[O-])c2ccccc21,.,.,-19%,-12%,.,.
COC(=O)CSc1nnc(-c2ccccc2OC)o1,17,0%,-25%,-25%,-17%,-1%
CCOc1ccc(OC(=O)c2cccc(S(=O)(=O)N3CCN(C)CC3)c2)cc1,-10,-2%,.,.,0%,3%
Cc1nc(-c2ccc(F)cc2)c(CC(=O)Nc2ccc(C)c(S(=O)(=O)N3CCOCC3)c2)s1,-15,?,?,-6%,10µM*,?
O=C(O)c1cc2nc(-c3cccs3)cc(C(F)(F)F)n2n1,15,-1%,0%,-20%,-24%,-6%
COc1cc(CN2CCN(Cc3cn(C)c4ccccc34)CC2CCO)cc(OC)c1 (stereo not given),?,0%,-12%,-7%,?,?
Cc1ccc(C(=O)NCCCc2ccccc2)c(Cl)c1,-13,?,11µM*,-17%,14%,8%
COc1ccc(NC(=O)CN2C(=O)C(c3ccccc3)=NC23CCCCCC3)cc1,-56*,-20%,?,1%,?,?
COc1cccc(C(c2nnnn2-c2c(C)cccc2C)N2CCN(C/C=C/c3ccccc3)CC2)c1OC (stereo not given),0,.,.,.,?,?
Cc1cc(C)cc(-n2c(SCC(=O)Nc3ccccc3)nc3c(oc4ccccc43)c2=O)c1,.,.,.,.,15µM*,?
Clc1ccc(Cl)c(Cl)c1Cl,.,.,-8%,-2%,.,.
O=c1c2oc3ccccc3c2n(Cc2ccc(Cl)cc2)c(=O)n1Cc1ccco1,.,.,.,.,-11%,-17%
Clc1ccc(-c2nnc3n2CCCCC3)cc1,71,10%,13%,5%,-11%,8%
CS(=O)(=O)Nc1cccc(-c2nccc(NCc3cccs3)n2)c1,.,.,19%,-12%,-25%,-18%
